Screens as filed in PubChem BioAssay.
Only some compounds are listed: those with a hit (about 6.2% of all), similar ones and a draw of the others.
HT1080 IDH1KD tx = HT-1080 IDH1 knockdown cell toxicity (counter line); hit rate 2% among 360,000; Potency, µM (series often up to 46.1 µM), inactives show top-dose activity, negative = toxicity, most hits filed as cytotoxic; HT-1080 IDH1 knockdown viability, ATP luminescence, 48 h;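 further: 0% = DMSO wells and -100% = cell-free medium wells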
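Knockdown cells (IDH1KD HT-1080) received compounds 2 h after plating at 750 cells/well and were kept 48 h at 37 °C in 5% FBS RPMI. A CellTiter-Glo luminescence read gave % activity for curve fitting.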
ATXN2 expr inh = inhibitors of ATXN2 expression | HEK-293 ATXN2-luciferase reporter, luminescence, 24 h | Potency, µM (highest dose often 57 µM), for the others: at the highest dose activity change, negative = inhibition, most hits filed as inhibitors | hit rate 0.72% among 360,000; further: on the % scale 0 is the no-effect control and ±100 the full control effect; nearly all actives have a fitted effect of over 55% in size
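ATXN2-luciferase reporter cells (luciferase flanked by upstream and downstream ATXN2 gene portions) were treated 24 h at 37 °C with compounds at up to 57 uM. SteadyGlo luminescence gave expression; GF-AFC fluorescence gave viability.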
KB-3-1 cytotox = KB-3-1 parental cell cytotoxicity; KB-3-1 viability, CellTiter-Glo ATP luminescence, 72 h; AID 1347075; hit rate 1.4% among 400,000; Potency, µM (titrated, usually from 46.1 µM), actives largely listed as cytotoxic; further: on the % scale 0 is the no-effect control and ±100 the full control effect; nearly all actives have a fitted effect of over 60% in size
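Cells are dispensed, compounds pinned in, plates held at 37 °C for 72 h, then CellTiter-Glo is added and luminescence read after 10 minutes. Cell line: parental KB-3-1 in phenol-red-free DMEM, 10% FBS.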
ATXN viability = reduces viability in counter-screen for ATXN expression inhibitors; S2 cells (HEK-293 line with an ATXN2-luciferase reporter) viability, CellTiter-Fluor protease fluorescence, 24 h; Potency, µM (top dose mostly 56.7 µM), actives largely listed as cytotoxic; hit rate 0.49% among 400,000; AID 651635; further: nearly all actives have a fitted effect of over 40% in size
HT1080-NT tox = kills 2HG-producing HT-1080-NT fibrosarcoma cells | HT-1080-NT fibrosarcoma viability, CellTiter-Glo ATP luminescence, 48 h | Potency, µM (titrated, usually from 46.1 µM), for the others: top-dose activity, negative = less viability, hits mostly cytotoxic | hit rate 1.6% among 360,000 | AID 686970;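 further: NT is the 2HG producing partner of a matched IDH1 knockdown line; 0% = DMSO-treated cells and -100% = media-only wells without cells; nearly all actives have a fitted effect of over 55% in size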
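HT-1080-NT; 750 cells/well; 5% FBS RPMI; 48 h compound, 37 degrees C; CellTiter-Glo luminescence; curve fitting and curve-class assignment.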
KB-V1 MDR tox = KB-V1 MDR subline cytotoxicity | hit rate 3.4% among 400,000 | KB-V1 MDR cells viability, CellTiter-Glo, 72 h | Potency, µM (top dose mostly 46.1 µM), usual class: cytotoxic; further: on the % scale 0 is the no-effect control and ±100 the full control effect; nearly all actives have a fitted effect of over 60% in size
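Cytotoxicity toward P-gp-expressing KB-V1 cells was determined as loss of CellTiter-Glo luminescence after 72 h at 37 degrees C. Compounds were tested in quantitative HTS format across a concentration range, with curves fitted to normalized data.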
The depositor's hits bear a star; i = inactive; ? = inconclusive; nt = no result given; [ ] = dose if it differs, or a comment. The call rests on the fitted dose curve; in most records, active means well fitted curve in the direction sought with a large enough effect; inconclusive means small, poorly fitted or top-dose-only effect, or another doubt; inactive means no such curve, though single readings can be large; an effect the other way counts as inactive or inconclusive. Potency means the concentration at half of the fitted maximal effect.

SMILES | HT1080 IDH1KD tx | ATXN2 expr inh | KB-3-1 cytotox | ATXN viability | HT1080-NT tox | KB-V1 MDR tox
CCC1=Nc2cc(C(=O)NCc3ccco3)ccc2Sc2ccccc21 | 5.8µM* | -18% | 2.6µM* | ? | 2.6µM* | ?
CCN(CC)c1ccc2cc(C(C)=O)c(=O)oc2c1 | 16% | 14% | i | i | 3% | i
Cc1ccc(C2CC2c2n[nH]c(=S)n2-c2ccc(Cl)cc2)cc1 (stereo not drawn) | ? | -9% | ? | i | -21% | 16µM*
C[C@H](CO)N1C[C@H](C)[C@@H](CN(C)C(=O)Nc2ccc(C(F)(F)F)cc2)Oc2c(NC(=O)Nc3ccc(C(F)(F)F)cc3)cccc2C1=O | ? | ? | 16µM* | 16µM* | ? | ?
O=C(Oc1ccc([N+](=O)[O-])cc1)C1CC(=O)N(c2ccc3c(c2)OCCO3)C1 (stereo not drawn) | 0% | -7% | nt | i | 0% | nt
Cc1cccnc1C(NC(=O)C1CCN(CCOc2ccc(Cl)cc2Cl)CC1)c1ccc(Cl)cc1 (stereo not drawn) | 8% | 20µM* | ? | 25µM* | 0% | ?
CCn1c2c(c(=N)c3c1CCC3)CCCC2 | -19% | -9% | 12µM* | i | ? | ?
c1ccc(Cc2nnc3n2CCN(Cc2cnc(-c4ccccc4)s2)CC3)cc1 | nt | nt | nt | i | nt | nt
O=C1C=C(C2CCCCC2)C(=O)c2ccccc21 | 1% | -4% | i | i | 2% | i
O=C(CCN1CCOCC1)Nc1c(-c2ccccc2)c2cc(Br)ccc2[nH]c1=O | -5% | -11% | i | i | -19% | i
COCCn1c(SCC(=O)c2ccc(OC)cc2)nc2cc(C(=O)NC3CCCC3)ccc2c1=O | nt | 6% | i | i | nt | i
Cc1ccccc1N(CC(=O)Nc1ccccc1C(=O)NCc1ccco1)S(=O)(=O)c1ccccc1 | 21µM* | -15% | 23µM* | i | ? | i
Cc1ccc(Nc2cc(C)nc3c(C)cccc23)cc1 | ? | -4% | ? | i | ? | 8.2µM*
Cc1cc(NC(=O)CSc2cn(CCNC(=O)c3ccc(Cl)cc3)c3ccccc23)no1 | -7% | 0% | i | 19µM* | -7% | i
COc1ccc(Br)cc1CN(C)CC(=O)NCCc1ccccc1 | -6% | -10% | i | i | -7% | ?
COc1cc(Cl)c(C)cc1N1C(=O)[C@@H]2C[C@H]1CN2Cc1ccccn1 | nt | nt | nt | i | nt | nt
Cc1ccc(Cc2c(C3CCCCC3)nc3ccc(Cl)cn23)cc1 | -22% | 0% | i | ? | ? | i
Cc1ccc(C(=O)C2=C(O)C(=O)N(CC3CCCO3)C2c2ccccc2F)o1 (stereo not drawn) | 18% | -2% | i | i | 11% | i
COc1ccc(C2CC(=O)N3C(=C2C#N)SCC3(O)c2ccccc2)cc1 (stereo not drawn) | ? | 42% | i | i | -14% | 21µM*
Cc1ccc2c(=O)cc(C(=O)Nc3nnc(CC(C)C)s3)oc2c1C | nt | -1% | i | i | nt | ?
O=C(Nc1nnc(-c2ccncc2)o1)c1ccc(Br)s1 | ? | -34% | 21µM* | i | -18% | ?
CC(=O)c1cc(-c2ccc(F)cc2)n(CCC(=O)Nc2nc3c(C)cccc3s2)c1C | nt | nt | i | nt | nt | i
Cc1ccc2ccc(C(Nc3ccccc3)c3ccc(C(C)C)cc3)c(O)c2n1 (stereo not drawn) | ? | nt | 15µM* | nt | ? | ?
Cc1c(Cl)c([N+](=O)[O-])nn1CCCC(=O)Nc1cccc(Cl)c1 | 8% | -3% | ? | i | 14% | 18µM*
CCOc1ccc2c(c1)-c1c(ssc1=S)C(C)(C)N2C(=O)CSC1=NCCS1 | -11% | -10% | i | i | -2% | 8.2µM*
COc1ccc(/C=C2\COc3ccccc3C2=O)cc1OC | 18µM* | 4% | ? | i | 12µM* | i
